TDP43 rescue – qHTS of TDP-43 Inhibitors; TDP-43 expressing yeast growth rescue, BacTiter-Glo, 24 h; Potency, µM (highest dose often 46.1 µM), for the others: at the highest dose growth rescue (activation), hits mostly activators; actives 1.8% (n = 410,000); AID 652104, 2013; note: potency is the fitted concentration of half-maximal effect; % of control where 0% means no effect; nearly all actives have a fitted effect of over 50% in size
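Cell-based yeast growth screen: TDP-43 expression induced in galactose, inoculum OD600=0.02 after raffinose pregrowth to mid-log. Read-out BacTiter-Glo luminescence at 24 hr, 30 deg C; inhibition of toxicity seen as signal increase.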
FUS yeast rescue – qHTS for Suppressors of FUS Proteinopathy: Primary screen using FUS-linked yeast assay. S. cerevisiae FUS-expressing, growth rescue, OD600, 24 h. Potency, µM (top dose mostly 76.6 µM), usual class: activators. actives 0.24% (n = 390,000). AID 1347120, 2019;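 note: potency is the fitted concentration of half-maximal effect; plate controls were DMSO vehicle for no effect and reference control for full effect; nearly all actives have a fitted effect of over 55% in size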
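Compound concentration series was pinned onto galactose-induced FUS-expressing yeast seeded at OD 0.005. Plates sat 24hr at 30C; absorbance at 600 nm gave growth. DMSO served as background control.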
PTHR1 ag – qHTS for PTHR1 Agonists: Primary Screen | Parathyroid hormone/parathyroid hormone-related peptide receptor (Homo sapiens), Q03431 | HEK293 GP2 PTHR1 cells, GloSensor cAMP luminescence, 1 h | Potency, µM (top dose mostly 115 µM), for the others: at the highest dose activation, usual class: activators | actives 0.075% (n = 410,000); note: potency is the fitted concentration of half-maximal effect; nearly all actives have a fitted effect of over 55% in size
Target sequence (Q03431 whole entry, looked up): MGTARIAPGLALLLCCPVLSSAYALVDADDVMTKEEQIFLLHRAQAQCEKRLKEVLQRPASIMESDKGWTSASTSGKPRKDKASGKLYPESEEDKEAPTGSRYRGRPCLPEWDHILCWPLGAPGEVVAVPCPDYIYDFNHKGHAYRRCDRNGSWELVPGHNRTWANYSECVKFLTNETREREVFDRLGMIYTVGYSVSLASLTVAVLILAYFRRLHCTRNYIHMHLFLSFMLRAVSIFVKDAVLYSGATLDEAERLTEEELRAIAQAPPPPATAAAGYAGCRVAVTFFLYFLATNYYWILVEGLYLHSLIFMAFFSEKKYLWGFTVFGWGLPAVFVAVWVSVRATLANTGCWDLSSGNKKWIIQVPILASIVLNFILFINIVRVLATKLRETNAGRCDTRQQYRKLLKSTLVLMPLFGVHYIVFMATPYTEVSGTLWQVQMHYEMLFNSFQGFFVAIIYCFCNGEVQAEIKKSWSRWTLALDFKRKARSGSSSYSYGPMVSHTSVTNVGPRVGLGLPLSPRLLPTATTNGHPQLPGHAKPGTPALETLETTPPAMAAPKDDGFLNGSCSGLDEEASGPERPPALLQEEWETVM
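HEK-293-derived GP2 cells expressing PTHR1 and a GloSensor cAMP reporter, 3,000/well, plated overnight, given luciferin plus IBMX (each 0.5 mM as added) for 1 h at 37 °C, then compound for 1 h at 37 °C. Luminescence was read after 15 min at room temperature.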
Abeta rescue – qHTS for compounds that reverse cellular toxicity of Amyloid beta (A-beta) peptide in yeast: Primary Screen | yeast expressing A-beta42, growth rescue, OD600, 48 h; response scale: 0% DMSO, 100% iron-clioquinol control | Potency, µM (top dose mostly 46.1 µM), hits mostly activators | actives 0.063% (n = 410,000) | AID 1347071, 2019; note: potency is the fitted concentration of half-maximal effect; nearly all actives have a fitted effect of over 55% in size
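Yeast A-beta toxicity model in growth medium with pinned compounds, 48 h at 30 C; growth read as absorbance at 600 nm. Normalized to FeCl3/clioquinol equimolar mix (positive) and DMSO (negative).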
aSyn rescue – qHTS of alpha-syn Inhibitors; Yeast expressing alpha-synuclein, growth rescue, BacTiter-Glo, 24 h; Potency, µM (series often up to 46.1 µM), without a hit: top-dose growth rescue (activation), most hits filed as activators; actives 0.14% (n = 370,000); AID 652106, 2013; note: potency is the fitted concentration of half-maximal effect; % of control where 0% means no effect; nearly all actives have a fitted effect of over 65% in size
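Screening used galactose-induced yeast with toxic alpha-synuclein levels, exposed to compound for 24 hr at 30 deg C. Cell growth, read with BacTiter-Glo luminescence, gave the measured signal.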
LDHA inh – qHTS assay for inhibitors of human lactate dehydrogenase | L-lactate dehydrogenase A chain (Homo sapiens), P00338 | purified LDHA, NADH/diaphorase-resazurin fluorescence; stronger effect = lower value | activity change, % (values are at about 110 or 230 µM) | actives 0.15% (n = 480,000) | AID 1347041, 2019; in the data active = activity change below about -30%; inconclusive = mostly about -25% to -30%;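 note: plate controls were DMSO wells for no effect and wells without enzyme for full effect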
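Enzyme activity of human lactate dehydrogenase 5 (2 nM; 0.06 mM NADH, 0.2 mM pyruvate, 5 min, RT) is measured via a resazurin/diaphorase fluorescence readout of residual NADH.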
* marks the source's active call; other numbers are inactive results; i = inactive; u = inconclusive; x = not tested or not shown; [ ] = remark or other dose. Hits are enriched below; roughly 1.9% of the tested compounds scored in any of these assays. Unless noted, calls come from the whole dose curve; as a rule, active = well fitted curve in the direction sought with a large enough effect; inconclusive = small, poorly fitted or top-dose-only effect, or another doubt; inactive = no such curve, though single readings can be large; an effect the other way counts as inactive or inconclusive.

SMILES	TDP43 rescue	FUS yeast rescue	PTHR1 ag	Abeta rescue	aSyn rescue	LDHA inh
CCOC(=O)c1cc2cc(Oc3ccccc3)ccc2[nH]1	x	x	x	x	x	7
Cc1cccc(Nc2ncnc3c2cnn3Cc2ccccc2)c1	16µM*	i	-25%	i	1%	1
CN(Cc1ccco1)S(=O)(=O)c1ccc(CN2C(=O)c3cccnc3C2=O)s1	18µM*	i	i	i	u	-5
Cc1c(Cl)cccc1NC(=S)N=Nc1c(O)n(CN2CCOCC2)c2ccccc12	15%	i	-23%	22µM*	1%	-5
Cn1ccsc1=NC(=O)c1ccc(Cl)cc1	11µM*	i	-32%	i	-6%	-5
Clc1ccccc1OCCCCN1CCCC1	-12%	i	-8%	i	-3%	-16
Cc1ccc[n+](CC(=O)Nc2ccc([N+](=O)[O-])cc2)c1	8.9µM*	i	-18%	i	-11%	-8
COc1ccc(-c2ocnc2C(=O)NCc2cc(OC)c(OC)c(OC)c2)cc1	x	x	x	x	x	8
C=CCC[C@@H](Cc1ccc(F)cc1)C(=O)OC[C@@H]1CCCN1C(=O)[C@H](CC=C)CC(=O)N[C@H](CO)Cc1ccccc1	u	20µM*	i	i	u	6
Cc1ccc2[nH]c(-c3cccc(N)c3)cc2c1	22µM*	u	-16%	i	12%	1
Oc1c(CN2CCc3ccccc3C2)cc(Cl)c2cccnc12	-22%	i	22µM*	i	-31%	20
CC(C)c1cc(N2CCN(CCO)CC2)n2c(nc3ccccc32)c1C#N	x	x	x	x	x	-5
Cc1cc(C)c(COc2ccc(/C=N/n3c(C)n[nH]c3=S)cc2)c(C)c1	20µM*	i	i	u	1%	3
CC(C)(C)c1ccc(Cn2nc(C(=O)O)c3ccccc3c2=O)cc1	x	x	x	x	x	5
O=C(c1ccc(CS(=O)c2ccccc2Cl)o1)N1CCN(c2ccccc2)CC1 (stereo not given)	u	i	-2%	i	0%	-1
O=S(=O)(c1ccc2ccccc2c1)N1CCN(c2ccc(O)cc2)CC1	11µM*	i	-28%	i	u	3
CC(=O)NC(c1ccc(N(C)C)cc1)c1cc(Cl)c2cccnc2c1O (stereo not given)	28µM*	i	0%	i	15%	12
COc1ccc(CC(=O)Nc2cccc(-c3nnc(-c4ccco4)o3)c2)cc1	0%	i	-2%	i	-11%	-2
Cn1c(SC/C=C/c2ccccc2)nnc1-c1cccs1	18µM*	i	-3%	i	17%	-6
CCCNC(=O)c1cc2c(c(-c3cccc(-c4ccccc4F)c3)n1)[C@@H](CCO)N(C(=O)CC1CC1)C2	14µM*	u	i	i	0%	0
O=C(Nc1nccs1)c1ccc(-c2ccc(Cl)cc2Cl)o1	-16%	i	i	i	-5%	9
O=C(CN1CCN(C(=O)c2ccco2)CC1)Nc1c2c(nc3c1CCC3)CCCC2	3%	i	-4%	i	1%	-35*
CCN(CC)CCCNc1oc(-c2ccccc2F)nc1C#N	x	x	x	x	x	-1
CCCCCCN1C[C@H](n2cc(COC(=O)c3ccccc3)nn2)[C@@H](O)C[C@@H]1c1ccc(C)cc1	35µM*	u	-58%	i	-14%	4
COc1ccc(C(=O)NNC(=S)NC(=O)c2ccc(Br)o2)cc1OC	3.5µM*	i	i	i	8%	-4
CCCCCCCCS(=O)(=O)CCCO	x	x	x	x	x	-4
CCCCN(C)C(=O)CSc1nc2ccsc2c(=O)n1-c1cc(F)cc(F)c1	x	x	x	x	x	10

Bioassay records: PubChem BioAssay, National Center for Advancing Translational Sciences (NCATS)
